# Reference: PubChem BioAssay (Tox21)
# Several values for one entry are separate records, joined by “and”; a condition that tells them apart may be missing. Identical values can stand only once. Results filed as inconclusive are left out. Activity calls are given as the source filed them. The call rests on the fitted dose curve; in most records, active means well fitted cell-killing curve with a large enough effect in the repeat runs; inconclusive means weak or mixed curves, or effect the other way; inactive means flat fitted curve, though single readings scatter.
# Assay: qHTS assay to identify small molecule agonists of the androgen receptor (AR) signaling pathway in the presence of an antagonist - cell viability counter screen (AID 1259379); further: nearly all actives have a fitted effect of over 25% in size
# Details: MDA-kb2 viability, CellTiter-Fluor, 16 h; series mostly up to 92.4 µM; activity change, negative = cytotoxicity: at the top concentration
# From the text: National Center for Advancing Translational Sciences [NCATS]
# NIH Chemical Genomics Center [NCGC]
# U.S. Environmental Protection Agency [EPA]
# National Institutes of Environmental Health Sciences [NIEHS]
# National Toxicology Program [NTP]
# U.S. Food and Drug Administration [FDA]
# Androgen receptor (AR) is an important member of nuclear receptor family. Its signaling plays a critical role in AR-dependent prostate cancer and other androgen related diseases. Considerable attention has been given in the past decades to develop methods to study and screen for the environmental chemicals that have the potential to interfere with metabolic homeostasis, reproduction, developmental and behavioral functions. Therefore AR binding assay for screening against androgen agonists and antagonists can be used to identify potential endocrine disruptors.
# MDA-kb2 cells (from ATCC, deposited by Wilson et al.) are human breast carcinoma cells that were stably transfected with a luciferase reporter gene under control of the MMTV promoter that contains response elements for both androgen receptor (AR) and glucocorticoid receptor (GR). This particular screening for measuring luciferase reporter gene activity using MDA-kb2 cells against Tox21 10K library compounds is a confirmation study on agonist mode screening in the presence of AR-antagonist compound (Nilutamide) at 3.0uM final concentration. The cytotoxicity of the compounds was tested in parallel by measuring the cell viability using CellTiter-Fluor assay system (Promega, Madison, WI) in the same wells.
# Tox21 Assay Protocol Summary:
# MDA-kb2 cells (cells cultured without CO2) were dispensed at 3,000 cells/well in 4uL of culture medium into white wall/solid-bottom 1536-well plates (Corning Life Sciences, Corning, NY) using a Multidrop Combi (Thermo Fisher Scientific Inc., Waltham, MA) dispenser. The assay plates were incubated at 37C and 0% CO2 for 5hr. One uL of 3.0uM (final concentration) Nilutamide or assay buffer was added using two separate tips of Flying Reagent Dispenser (FRD, Aurora Discovery, San Diego, CA). Then 23nL of compounds dissolved in DMSO at 15 concentrations and positive controls were transferred to the assay plates using a Pintool station (Wako, San Diego, CA). The assay plates were incubated at 37C and 0% CO2 for 16 hr. After 15hr incubation at 37C, 1uL/well CellTiter-Fluor reagent (Promega Corporation) was added to each well of the assay plates using FRD. After 1hr incubation at 37C and 0% CO2, the fluorescence signal was measured using a ViewLux plate reader (PerkinElmer, Shelton, CT).
# On the % scale 0 is the no-effect control and ±100 the full control effect; potency means the concentration at half of the fitted maximal effect.
SMILES,"activity change, negative = cytotoxicity",Potency
C=CCN1CC[C@]23c4c5ccc(O)c4O[C@H]2C(=O)CC[C@@]3(O)[C@H]1C5,-0.892% [at 42.5 µM] (inactive),
C(=NC1CCCCC1)=NC1CCCCC1,,2.45 µM (active) and 4.86 µM (active)
c1cc2ccc3cccc4ccc(c1)c2c34,0.012% (inactive),
CCCCCCCCCC(=O)O[C@H]1CC[C@H]2[C@@H]3CCC4=CC(=O)CC[C@@H]4[C@H]3CC[C@]12C,-5.51% [at 42.5 µM] (inactive),
O=S(=O)(O)C(F)(F)C(F)(F)C(F)(F)C(F)(F)F,5.22% (inactive),
CC(=O)c1cc2c(cc1C)C(C)(C)C(C)CC2(C)C (stereo not given),0.751% (inactive),
CCOP(=S)(OCC)Oc1nc(Cl)c(Cl)cc1Cl,,inactive
CCN(C)N=O,3.19% (inactive),
O=C(CBr)OCc1ccccc1,-0.647% (inactive),
CCCCN(N=O)C(=N)N[N+](=O)[O-],-1.37% (inactive),
C=CC(=O)OCC(C)C,1.01% (inactive),
O=C(C(Cl)(Cl)Cl)C(Cl)(Cl)Cl,-0.371% (inactive),
C=CC[C@]1(O)CC[C@H]2[C@@H]3CCC4=CC(=O)CCC4=C3C=C[C@@]21C,-4.82% [at 42.5 µM] (inactive),
N#C/C(N)=C(/N)C#N,0.21% (inactive),
CNP(=O)(OC)Oc1ccc(C(C)(C)C)cc1Cl (stereo not given),-2.24% (inactive),
NC(=O)C(Cl)(Cl)Cl,0.591% (inactive),
C#CCOC(C(=O)OCCN(C)C)(c1ccccc1)c1ccccc1,-1.41% [at 42.5 µM] (inactive),
Sc1ccccc1Cl,2.31% [at 42.5 µM] (inactive),
CCOP(=S)(Oc1ccc([N+](=O)[O-])cc1)c1ccccc1 (stereo not given),1.75% (inactive),
Cc1ccc(-c2c(Cl)nc(C#N)n2S(=O)(=O)N(C)C)cc1,,48.5 µM (active)

SMILES,"activity change, negative = cytotoxicity",Potency
IC(I)=C(I)I,,27.3 µM (active)
O=C(O)COc1ccc(Cl)cc1,-0.165% (inactive),
CCC(C)(NC(=O)c1cc(Cl)c(C)c(Cl)c1)C(=O)CCl (stereo not given),,61.5 µM (active)
Brc1ccc(Oc2ccccc2)cc1,,inactive
CC(C)N(CCC(C(N)=O)(c1ccccc1)c1ccccn1)C(C)C (stereo not given),0.0112% [at 42.5 µM] (inactive),
CC[C@H]1C[C@H]2[C@@H]3CCC4=CC(=O)CC[C@@H]4[C@H]3CC[C@]2(C)[C@H]1O,-7.02% [at 42.5 µM] (inactive),
ClCC(Br)CBr (stereo not given),-1.14% (inactive),
Cc1cc(=O)[nH]o1,2.75% (inactive),
CCCCNP(N)(N)=S,1.7% (inactive),
CCOC(=O)COc1cc(-c2nn(C)c(OC(F)F)c2Cl)c(F)cc1Cl,0.908% (inactive),
CCCCc1c(C)nc(NCC)nc1OS(=O)(=O)N(C)C,-12.6% (inactive),
CCCCCCCCOC(=O)c1ccc(C(=O)OCCCCCCCC)c(C(=O)OCCCCCCCC)c1,1.32% (inactive),
N#CCC#N,2.07% (inactive),
C=CC(=O)OC,1.16% (inactive),
O=Cc1ccc2c(c1)OCO2,0.0623% (inactive),
CCOC(=O)C(Cl)C(C)=O (stereo not given),1.13% (inactive),
CCCCCC[N+](=O)[O-],1.34% (inactive),
O=C(O)C(F)(F)C(F)(F)C(F)(F)C(F)(F)C(F)(F)C(F)(F)C(F)(F)C(F)(F)C(F)(F)C(F)(F)F,0.482% (inactive),
O=C(O)c1ccccc1C(=O)Nc1cccc2ccccc12,0.44% (inactive),
Brc1ccccc1,-0.451% (inactive),
